Test results reported in PubChem BioAssay (EPA / NIEHS).
Several values for one entry are separate records, joined by “and”; a condition that tells them apart may be missing. Equal entries are not always repeated. Where a structure was tested more than once in an assay, its records may differ in their call. Activity calls are given as the source filed them. How the source made its calls: active means hit-call score of the fitted dose curve at least 0.9, where 1 is the maximum; inactive means score below 0.9.

Experiments:
[1] = ATG_GLI_CIS: Attagene CIS-FACTORIAL HepG2 Assay for human Zinc Finger Protein GLI1 (AID 2282945); details: HepG2, Attagene cis-factorial reporter mRNA, GLI element; actives raise or lower the signal
Method in brief: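 HepG2 cells transiently transfected with cis-promoter multiplexed reporter units report endogenous transcription factor activity. After 24 h chemical exposure, reporter mRNA was quantified by RT-PCR, 6-FAM labelling, HpaI digestion and capillary electrophoresis, with bidirectional fitting against DMSO.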

[2] = target: Bile acid receptor (Homo sapiens) (UniProt Q96RI1); test: ATG_IR1_CIS: Attagene CIS-FACTORIAL HepG2 Assay for human Nuclear Receptor Subfamily 1 Group H Member 4 (NR1H4), IR1 submotif (AID 2282946); details: IR1 reporter transcription, actives raise or lower the signal
Chain of Bile acid receptor (Homo sapiens) (Q96RI1 whole entry, looked up): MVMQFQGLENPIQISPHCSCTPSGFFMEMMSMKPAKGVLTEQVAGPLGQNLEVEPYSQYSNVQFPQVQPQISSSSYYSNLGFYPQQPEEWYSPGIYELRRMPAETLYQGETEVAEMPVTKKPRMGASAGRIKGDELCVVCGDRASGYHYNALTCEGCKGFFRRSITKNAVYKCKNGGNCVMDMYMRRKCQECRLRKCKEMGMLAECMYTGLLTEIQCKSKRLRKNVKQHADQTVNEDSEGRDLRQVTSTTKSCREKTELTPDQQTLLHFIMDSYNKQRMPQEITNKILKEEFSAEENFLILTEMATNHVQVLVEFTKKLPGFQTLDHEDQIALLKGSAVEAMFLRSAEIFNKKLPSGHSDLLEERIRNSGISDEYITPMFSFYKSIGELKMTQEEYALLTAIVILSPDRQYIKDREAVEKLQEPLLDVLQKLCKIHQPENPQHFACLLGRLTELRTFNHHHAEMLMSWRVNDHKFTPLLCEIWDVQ
Method in brief: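 Transient MRTU transfection, HepG2; 24 h dosing; RNA → RT-PCR → 6-FAM primer extension → HpaI digest → capillary electrophoresis fluorescence. Gain/loss of signal fitted relative to DMSO.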

[3] = ATG_GRE_CIS: Attagene CIS-FACTORIAL HepG2 Assay for human Glucocorticoid Response Elements (GRE) (AID 2282947); details: HepG2 GRE cis-reporter, Attagene multiplex mRNA; actives raise or lower the signal
Method in brief: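 Following 24 h chemical exposure of transiently transfected HepG2 cells, total RNA was reverse-transcribed and reporter cDNA amplified, fluorescently labelled and sized by capillary electrophoresis. Signal gain or loss was fitted relative to DMSO vehicle.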

[4] = ATG_ISRE_CIS: Attagene CIS-FACTORIAL HepG2 Assay for human Interferon Regulatory Factor 1 (IRF1) binding to an Interferon-Stimulated Response Element (ISRE) (AID 2282948); details: HepG2 ISRE cis-reporter (Attagene), mRNA transcription readout; actives raise or lower the signal
Method in brief: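 Transiently transfected HepG2 cells carrying cis-element reporter units, dosed 24 hours. Reporter mRNA quantified by RT-PCR, fluorescent primer extension, HpaI digestion and capillary electrophoresis. Bidirectional fitting relative to DMSO.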

[5] = ATG_M_32_CIS: Attagene CIS-FACTORIAL HepG2 Assay for M32 Transcription Factor (Internal Marker) (AID 2282949); details: HepG2 Attagene cis-factorial M32 reporter, mRNA; actives raise or lower the signal;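 further: background control marker of the multiplexed CIS panel rather than a real target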
Method in brief: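 HepG2 cells transiently transfected with multiplexed cis-regulated reporter units, dosed 24 h. Reporter mRNA quantified by RT-PCR, 6-FAM labelling, HpaI digestion and capillary electrophoresis; bidirectional fit vs DMSO.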

[6] = ATG_M_06_CIS: Attagene CIS-FACTORIAL HepG2 Assay for M06 Transcription Factor (Internal Marker) (AID 2282950); details: HepG2 Attagene CIS-FACTORIAL M06 internal marker reporter; actives raise or lower the signal
Method in brief: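 HepG2 cells transiently transfected with cis-regulated multiple reporter transcription units were exposed to chemical for 24 h; reporter mRNA was quantified by RT-PCR, 6-FAM primer labelling, HpaI digestion and capillary electrophoresis, fitted bidirectionally against DMSO.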

[7] = target: Hypoxia-inducible factor 1-alpha (Homo sapiens) (UniProt Q16665); test: ATG_HIF1a_CIS: Attagene CIS-FACTORIAL HepG2 Assay for human Hypoxia Inducible Factor 1 (HIF1A) (AID 2282951); details: HepG2 Attagene cis-factorial HIF1a reporter transcription; actives raise or lower the signal
Chain of Hypoxia-inducible factor 1-alpha (Homo sapiens) (Q16665 whole entry, looked up): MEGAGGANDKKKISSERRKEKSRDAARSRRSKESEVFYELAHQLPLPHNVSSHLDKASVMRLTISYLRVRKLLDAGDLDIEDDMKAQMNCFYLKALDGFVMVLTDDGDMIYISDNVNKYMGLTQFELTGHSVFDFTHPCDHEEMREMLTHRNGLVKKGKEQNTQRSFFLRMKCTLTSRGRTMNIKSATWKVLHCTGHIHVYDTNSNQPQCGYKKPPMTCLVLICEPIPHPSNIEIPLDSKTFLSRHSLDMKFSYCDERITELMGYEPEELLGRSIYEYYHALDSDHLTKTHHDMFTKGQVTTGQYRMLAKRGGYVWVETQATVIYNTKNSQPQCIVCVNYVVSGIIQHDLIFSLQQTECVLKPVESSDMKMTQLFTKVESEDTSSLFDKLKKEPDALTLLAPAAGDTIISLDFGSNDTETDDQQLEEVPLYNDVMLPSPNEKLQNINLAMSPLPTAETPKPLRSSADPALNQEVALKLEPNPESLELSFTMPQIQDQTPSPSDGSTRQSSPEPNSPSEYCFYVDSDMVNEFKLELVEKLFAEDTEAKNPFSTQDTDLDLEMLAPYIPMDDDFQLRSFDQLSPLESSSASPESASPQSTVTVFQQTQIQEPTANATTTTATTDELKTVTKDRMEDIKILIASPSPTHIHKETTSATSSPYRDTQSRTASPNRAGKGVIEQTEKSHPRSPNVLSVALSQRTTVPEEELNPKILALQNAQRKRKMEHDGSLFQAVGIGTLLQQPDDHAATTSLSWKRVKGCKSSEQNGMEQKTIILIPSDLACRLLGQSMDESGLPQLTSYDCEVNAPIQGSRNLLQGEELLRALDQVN
Method in brief: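 Activity is fitted in both directions relative to DMSO. Reporter transcripts are read by RT-PCR, fluorescent primer extension and capillary electrophoresis after 24 h chemical treatment. The cells are HepG2 carrying transiently transfected cis-element-driven reporter units responding to endogenous factors.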

[8] = target: Hepatocyte nuclear factor 6 (Homo sapiens) (UniProt Q9UBC0); test: ATG_HNF6_CIS: Attagene CIS-FACTORIAL HepG2 Assay for human Hepatocyte Nuclear Factor 6 (HNF6) (AID 2282952); details: HepG2 Attagene cis-factorial HNF6 reporter transcription; actives raise or lower the signal
Chain of Hepatocyte nuclear factor 6 (Homo sapiens) (Q9UBC0 whole entry, looked up): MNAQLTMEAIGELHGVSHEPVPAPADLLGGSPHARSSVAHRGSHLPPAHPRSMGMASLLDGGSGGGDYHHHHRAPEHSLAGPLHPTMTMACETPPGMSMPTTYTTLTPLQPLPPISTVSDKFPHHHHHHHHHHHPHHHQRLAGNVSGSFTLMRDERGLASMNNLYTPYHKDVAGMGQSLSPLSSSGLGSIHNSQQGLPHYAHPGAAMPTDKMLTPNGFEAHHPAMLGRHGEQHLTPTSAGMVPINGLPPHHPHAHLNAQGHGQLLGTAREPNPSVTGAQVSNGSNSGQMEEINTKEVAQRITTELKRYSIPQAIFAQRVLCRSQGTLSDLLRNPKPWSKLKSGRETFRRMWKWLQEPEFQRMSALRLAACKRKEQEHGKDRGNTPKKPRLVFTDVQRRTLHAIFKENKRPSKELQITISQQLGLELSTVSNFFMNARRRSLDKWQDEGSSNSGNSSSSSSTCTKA
Method in brief: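 Multiplexed mRNA reporter assay in transfected HepG2; 24 h dosing; RT-PCR plus capillary electrophoresis fluorescence; DMSO-referenced bidirectional curve fitting.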

[9] = target: Heat shock factor protein 1 (Homo sapiens) (UniProt Q00613); test: ATG_HSE_CIS: Attagene CIS-FACTORIAL HepG2 Assay for human Heat Shock Transcription Factor 1 (HSE) (AID 2282953); details: HepG2 HSE cis-reporter, Attagene RNA transcription; actives raise or lower the signal
Chain of Heat shock factor protein 1 (Homo sapiens) (Q00613 whole entry, looked up): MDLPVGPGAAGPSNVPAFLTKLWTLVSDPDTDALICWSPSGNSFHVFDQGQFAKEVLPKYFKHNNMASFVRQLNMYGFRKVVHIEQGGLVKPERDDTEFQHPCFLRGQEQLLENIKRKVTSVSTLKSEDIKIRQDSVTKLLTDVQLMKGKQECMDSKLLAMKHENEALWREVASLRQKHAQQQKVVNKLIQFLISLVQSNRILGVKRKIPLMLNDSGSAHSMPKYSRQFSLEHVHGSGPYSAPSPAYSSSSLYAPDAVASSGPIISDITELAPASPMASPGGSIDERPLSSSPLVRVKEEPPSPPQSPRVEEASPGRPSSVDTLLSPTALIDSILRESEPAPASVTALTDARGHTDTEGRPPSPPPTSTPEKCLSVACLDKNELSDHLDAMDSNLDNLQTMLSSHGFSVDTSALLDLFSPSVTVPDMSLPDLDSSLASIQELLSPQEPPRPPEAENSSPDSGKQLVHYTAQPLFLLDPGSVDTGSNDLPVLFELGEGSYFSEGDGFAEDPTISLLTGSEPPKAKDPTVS
Method in brief: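 HepG2 cells transiently transfected with multiple reporter transcription units under cis-regulatory promoter control, measuring endogenous transcription factor activity. After 24 h chemical exposure, reporter mRNA quantified by RT-PCR, fluorescent labelling, HpaI digestion and capillary electrophoresis; bidirectional fit versus DMSO.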

[10] = ATG_MRE_CIS: Attagene CIS-FACTORIAL HepG2 Assay for human Metal Responsive Element (MRE) (AID 2282954); details: HepG2 MRE cis-reporter transcription, Attagene multiplex; actives raise or lower the signal
Method in brief: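 Step one: transfect HepG2 with cis-regulated reporter units. Step two: dose 24 h. Step three: isolate RNA, RT-PCR, 6-FAM label, HpaI digest, capillary electrophoresis. Fit bidirectionally to DMSO.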

CS/C(C)=N/OC(=O)N(C)SN(C)C(=O)O/N=C(\C)SC
outcome [1]: inactive
outcome [2]: inactive
outcome [3]: inactive
outcome [4]: inactive
outcome [5]: inactive
outcome [6]: inactive
outcome [7]: inactive
outcome [8]: inactive
outcome [9]: inactive
outcome [10]: inactive

O=C(Nc1ccccc1)Nc1ccnc(Cl)c1
outcome [1]: inactive
outcome [2]: inactive
outcome [3]: inactive
outcome [4]: inactive
outcome [5]: inactive
outcome [6]: inactive
outcome [8]: inactive
outcome [9]: inactive
AC50 [10]: 37 µM (active)

CC1COC(Cn2cncn2)(c2ccc(Oc3ccc(Cl)cc3)cc2Cl)O1 (stereo not given)
outcome [1]: inactive
outcome [2]: inactive
outcome [3]: inactive
outcome [4]: inactive
outcome [5]: inactive
outcome [6]: inactive
outcome [8]: inactive
outcome [9]: inactive
AC50 [10]: 3.17 µM (active)

OC(c1ccc(Cl)cc1)(c1cncnc1)c1ccccc1Cl (stereo not given)
outcome [1]: inactive
AC50 [3]: 0.622 µM (active)
outcome [3]: inactive
outcome [4]: inactive
outcome [5]: inactive
outcome [6]: inactive
outcome [7]: inactive
outcome [8]: inactive
AC50 [9]: 69 µM (active)
outcome [9]: inactive
AC50 [10]: 70.8 µM (active)
outcome [10]: inactive

COP(N)(=O)SC (stereo not given)
outcome [1]: inactive
outcome [2]: inactive
outcome [3]: inactive
outcome [4]: inactive
outcome [5]: inactive
outcome [6]: inactive
outcome [8]: inactive
outcome [9]: inactive
outcome [10]: inactive

CNC(=S)S
outcome [1]: inactive
outcome [3]: inactive
AC50 [4]: 73.5 µM (active)
outcome [4]: inactive
outcome [5]: inactive
outcome [6]: inactive
outcome [8]: inactive
AC50 [9]: 83 µM (active)
outcome [9]: inactive
AC50 [10]: 70.4 µM (active)
outcome [10]: inactive

COc1nc(C)nc(NC(=O)NS(=O)(=O)c2ccccc2Cl)n1
outcome [1]: inactive
outcome [3]: inactive
outcome [4]: inactive
outcome [5]: inactive
outcome [6]: inactive
outcome [8]: inactive
outcome [9]: inactive
outcome [10]: inactive

CC(C)(C)c1ccc(CSc2cnn(C(C)(C)C)c(=O)c2Cl)cc1
outcome [1]: inactive
outcome [2]: inactive
outcome [3]: inactive
AC50 [4]: 9.92 µM (active)
outcome [5]: inactive
outcome [6]: inactive
outcome [8]: inactive
AC50 [9]: 21.8 µM (active)
AC50 [10]: 7.83 µM (active)

Cc1c(F)c(F)c(COC(=O)C2C(/C=C(\Cl)C(F)(F)F)C2(C)C)c(F)c1F (stereo not given)
outcome [1]: inactive
outcome [2]: inactive
outcome [3]: inactive
outcome [4]: inactive
outcome [5]: inactive
outcome [6]: inactive
outcome [8]: inactive
outcome [9]: inactive
outcome [10]: inactive

CCOC(=O)CC(SP(=S)(OC)OC)C(=O)OCC (stereo not given)
outcome [1]: inactive
outcome [3]: inactive
outcome [4]: inactive
outcome [5]: inactive
outcome [6]: inactive
AC50 [7]: 24.4 µM (active)
outcome [7]: inactive
outcome [8]: inactive
outcome [9]: inactive
AC50 [10]: 100 µM (active) and 13.2 µM (active)

CCNc1nc(Cl)nc(NCC)n1
outcome [1]: inactive
outcome [2]: inactive
outcome [3]: inactive
outcome [4]: inactive
outcome [5]: inactive
outcome [6]: inactive
outcome [8]: inactive
outcome [9]: inactive
outcome [10]: inactive

C=CCC1=C(C)[C@@H](OC(=O)[C@@H]2[C@@H](C=C(C)C)C2(C)C)CC1=O
outcome [1]: inactive
outcome [2]: inactive
outcome [3]: inactive
outcome [4]: inactive
outcome [5]: inactive
outcome [6]: inactive
outcome [8]: inactive
outcome [9]: inactive
AC50 [10]: 5.26 µM (active)

CO/C=C(/C(=O)OC)c1ccccc1Oc1cc(Oc2ccccc2C#N)ncn1
outcome [1]: inactive
outcome [3]: inactive
outcome [4]: inactive
outcome [5]: inactive
outcome [6]: inactive
outcome [8]: inactive
AC50 [9]: 168 µM (active) and 155 µM (active) and 170 µM (active)
outcome [9]: inactive
AC50 [10]: 50 µM (active) [middle of 6 runs]

COC(=O)N(OC)c1ccccc1COc1ccn(-c2ccc(Cl)cc2)n1
outcome [1]: inactive
outcome [2]: inactive
outcome [3]: inactive
outcome [4]: inactive
outcome [5]: inactive
outcome [6]: inactive
outcome [8]: inactive
outcome [9]: inactive
AC50 [10]: 2.65 µM (active)

CC(C)C1(C)N=C(c2nc3ccccc3cc2C(=O)O)NC1=O (stereo not given)
outcome [1]: inactive
outcome [2]: inactive
outcome [3]: inactive
outcome [4]: inactive
outcome [5]: inactive
outcome [6]: inactive
outcome [8]: inactive
outcome [9]: inactive
outcome [10]: inactive

CC(C)Oc1cc(-n2nc(C(C)(C)C)oc2=O)c(Cl)cc1Cl
outcome [1]: inactive
outcome [2]: inactive
outcome [3]: inactive
outcome [4]: inactive
outcome [5]: inactive
outcome [6]: inactive
outcome [8]: inactive
AC50 [9]: 50 µM (active)
AC50 [10]: 25.1 µM (active)

Cc1ccc(-c2c(Cl)nc(C#N)n2S(=O)(=O)N(C)C)cc1
outcome [1]: inactive
outcome [2]: inactive
outcome [3]: inactive
outcome [4]: inactive
outcome [5]: inactive
outcome [6]: inactive
outcome [8]: inactive
outcome [9]: inactive
outcome [10]: inactive

CC(Oc1ccc(Cl)cc1Cl)C(=O)O (stereo not given)
outcome [1]: inactive
outcome [2]: inactive
outcome [3]: inactive
outcome [4]: inactive
outcome [5]: inactive
outcome [6]: inactive
outcome [8]: inactive
outcome [9]: inactive
outcome [10]: inactive

Cc1cc(Cl)ccc1OCC(=O)O
outcome [1]: inactive
outcome [3]: inactive
outcome [4]: inactive
outcome [5]: inactive
outcome [6]: inactive
outcome [8]: inactive
outcome [9]: inactive
outcome [10]: inactive

Fc1ccc(Oc2ccnc3cc(Cl)cc(Cl)c23)cc1
outcome [1]: inactive
outcome [2]: inactive
outcome [3]: inactive
outcome [4]: inactive
outcome [5]: inactive
outcome [6]: inactive
outcome [8]: inactive
outcome [9]: inactive
outcome [10]: inactive

N#CC(CCc1ccc(Cl)cc1)(Cn1cncn1)c1ccccc1 (stereo not given)
outcome [1]: inactive
outcome [2]: inactive
outcome [3]: inactive
outcome [4]: inactive
outcome [5]: inactive
outcome [6]: inactive
outcome [8]: inactive
outcome [9]: inactive
outcome [10]: inactive

O=C(O)c1nc(Cl)ccc1Cl
outcome [1]: inactive
outcome [3]: inactive
outcome [4]: inactive
outcome [5]: inactive
outcome [6]: inactive
outcome [8]: inactive
outcome [9]: inactive
outcome [10]: inactive

CON(C)C(=O)Nc1ccc(Cl)c(Cl)c1
outcome [1]: inactive
outcome [3]: inactive
outcome [4]: inactive
outcome [5]: inactive
outcome [6]: inactive
outcome [8]: inactive
outcome [9]: inactive
outcome [10]: inactive

CCCCOC(=O)c1ccccc1C(=O)OCCCC
outcome [1]: inactive
outcome [3]: inactive
outcome [4]: inactive
outcome [5]: inactive
outcome [6]: inactive
outcome [8]: inactive
outcome [9]: inactive
AC50 [10]: 41.4 µM (active)
outcome [10]: inactive

CCNc1nc(Cl)nc(NC(C)C)n1
outcome [1]: inactive
outcome [3]: inactive
outcome [4]: inactive
outcome [5]: inactive
outcome [6]: inactive
outcome [8]: inactive
outcome [9]: inactive
outcome [10]: inactive

COc1cnc(OC)n2nc(NS(=O)(=O)c3c(OCC(F)F)cccc3C(F)(F)F)nc12
outcome [1]: inactive
outcome [3]: inactive
outcome [4]: inactive
outcome [5]: inactive
outcome [6]: inactive
outcome [7]: inactive
outcome [8]: inactive
outcome [9]: inactive
outcome [10]: inactive

CCOc1cc(Oc2ccc(C(F)(F)F)cc2Cl)ccc1[N+](=O)[O-]
outcome [1]: inactive
outcome [2]: inactive
outcome [3]: inactive
outcome [4]: inactive
outcome [5]: inactive
outcome [6]: inactive
outcome [8]: inactive
outcome [9]: inactive
AC50 [10]: 22 µM (active)

CCCC1COC(Cn2cncn2)(c2ccc(Cl)cc2Cl)O1 (stereo not given)
outcome [1]: inactive
outcome [2]: inactive
outcome [3]: inactive
outcome [4]: inactive
outcome [5]: inactive
outcome [6]: inactive
outcome [8]: inactive
outcome [9]: inactive
AC50 [10]: 50 µM (active)
outcome [10]: inactive
